Values without a mark were called inactive. Inconclusive results are not listed. Where a call stands in place of a potency, no number is given. Activity calls are given as the source filed them. Unless noted, the call rests on the fitted dose curve; in most records, active means well fitted curve in the direction sought with a large enough effect; inconclusive means small, poorly fitted or top-dose-only effect, or another doubt; inactive means no such curve, though single readings can be large; an effect the other way counts as inactive or inconclusive. Square brackets hold non-standard residues; d marks the D form. Peptide text beside a SMILES is read from it. ξ: configuration not given here. d(hArg(Et2)) = CCN=C(NCC)NCCCC[C@@H](N)C(=O)O; hArg(Et2) = CCN=C(NCC)NCCCC[C@H](N)C(=O)O; Phe(4-Cl) = N[C@@H](Cc1ccc(Cl)cc1)C(=O)O; ξ2Nal = NC(Cc1ccc2ccccc2c1)C(=O)O; 3Pal = N[C@@H](Cc1cccnc1)C(=O)O; ξP = O=C(O)C1CCCN1
Tests used:
[1] = biological target: Lysosomal acid glucosylceramidase (Homo sapiens) (UniProt P04062); experiment: Glucocerebrosidase-p2 (AID 348; in the data active means potency below about 10 µM; further: potency means the concentration at half of the fitted maximal effect); settings: purified GBA, blue fluorogenic substrate, 40 min
Outline: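 Normal human glucocerebrosidase (0.2 nM) with blue fluorogenic substrate (80 uM final) in citrate/phosphate pH 5.9 with 10mM sodium taurocholate, 0.01% tween-20; 40 min RT, NaOH/glycine stop; fluorescence Ex 365/Em 440; AC50 from a titration from 0.6 nM upwards.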

[2] = AP1 Signaling Pathway (AID 357; active means well fitted curve in either direction with a large enough effect, not every such curve was filed as active;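 further: ME-180 reporter cells stimulated with EGF at its EC50 level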); settings: ME-180 AP-1-bla reporter, EGF-induced, beta-lactamase ratio, 5 h; at 7.69 µM (top of the series) unless noted
Outline: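 Modulation of EGF-driven AP-1 transcription was assessed with a beta-lactamase reporter in ME-180 cells. Compound and EC50 EGF were co-incubated 5 hours at 37 °C before 2.5-hour CCF4 loading at room temperature and dual-emission reading.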

[3] = biological target: Cytochrome P450 1A2 (Homo sapiens) (UniProt P05177); experiment: p450-cyp1a2 (AID 410; calls by dose curve; further: potency means the concentration at half of the fitted maximal effect); settings: recombinant CYP1A2, luciferin-ME demethylation, luminescence; series mostly up to 57 µM
Outline: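 Luminescent demethylation readout: Luciferin-ME (100uM, equal to Km) turned over by 20nM CYP1A2 for 60 min at room temperature after NADPH regeneration addition, following 10 min compound preincubation. Normalization used 57 uM furafylline as full inhibition.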

[4] = NFAT Signaling Pathway (AID 444; active means well fitted curve in either direction with a large enough effect, not every such curve was filed as active;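 further: carbachol stimulus at about its EC50 of 1 µM final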); settings: Jurkat NFAT-bla M1, carbachol, beta-lactamase ratio, 5 h; at 7.69 µM (top of the series) unless noted
Outline: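 Jurkat cells with NFAT-driven β-lactamase reporter and co-expressed M1 receptor, stimulated with carbachol (final 1 uM, ~EC50), compound titration, 5 h at 37 °C. CCF4 loaded 1 h at RT; 460/530 nm ratio gave %activity and AC50.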

[5] = Stat Signaling Pathway (AID 446; active means well fitted curve in either direction with a large enough effect, not every such curve was filed as active;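 further: ME-180 cervical cancer cells given 40 pM IL-6 alongside compound; SIE-controlled beta-lactamase reporter measured as 460/530 nm FRET emission ratio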); settings: ME-180 SIE beta-lactamase reporter, IL-6 stimulated, 5 h; series mostly up to 7.69 µM
Outline: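 Emission at 460 and 530 nm (excitation 405 nm) reports SIE-controlled beta-lactamase in ME-180 cells. Cells received compound with 40 pM IL-6 for 5 hrs at 37 C; data scaled between 300 pM IL-6 and 125 nM JAK-inhibitor controls.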

[6] = biological target: Glucocorticoid receptor (Homo sapiens) (UniProt P04150); experiment: GR-GFP Redistribution (AID 450;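 active means compounds whose dose series gives a full or clear partial fitted curve of increased nuclear translocation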; further: potency means the concentration at half of the fitted maximal effect); settings: U2OS GR-GFP nuclear translocation, laser cytometry, 2 h
[7] = biological target: Glucocorticoid receptor (Homo sapiens) (UniProt P04150); experiment: GR-EFC Redistribution (AID 451; calls by dose curve; further: potency means the concentration at half of the fitted maximal effect); settings: CHO-K1 GR-EFC translocation, beta-gal luminescence, 2 h
Outline: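 CHO-K1 cells expressing nuclear EA and GR-ED fragments of b-gal; compounds titrated up to 46 uM final, 2 h at 37 C. GR nuclear translocation read as complemented b-gal luminescence after 1 h RT detection.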

[8] = biological target: Mitogen-activated protein kinase 10 (Mus musculus) (UniProt Q61831); experiment: JNK3 AlphaScreen Assay (AID 530; active means well fitted curve in either direction with a large enough effect, not every such curve was filed as active;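 further: kinase came from lysate of stimulated human HepG2 cells; signal reports phosphorylation of biotinylated GST-cJun 1-79 at Ser73 with 10 µM ATP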); settings: JNK3 lysate, c-Jun phosphorylation; series mostly up to 57.1 µM
Outline: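 Activity was read by AlphaScreen after JNK3-containing HepG2 lysate (cytokine pre-activated) phosphorylated biotinylated GST-cJun with 10 uM ATP at room temperature. Phospho-Ser73 cJun antibody with Protein-A acceptor beads provided detection.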

[9] = biological target: Cytochrome P450 3A4 (Homo sapiens) (UniProt P08684); experiment: qHTS Assay for Inhibitors and Substrates of Cytochrome P450 3A4 (AID 884); settings: recombinant CYP3A4, Luciferin-PPXE luminescence; series mostly up to 57.1 µM; further: potency means the concentration at half of the fitted maximal effect; nearly all actives have a fitted effect of over 50% in size
Outline: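 Luminescent readout of luciferin produced by CYP3A4 (20 nM) dealkylation of Luciferin-PPXE, 25 uM (its KM). NADPH-driven reaction ran 60 min at RT after 10 min compound preincubation; data scaled to 57 uM ketoconazole as 100% inhibition.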

[10] = biological target: Cytochrome P450 3A4 (Homo sapiens) (UniProt P08684); experiment: qHTS Assay for Activators of Cytochrome P450 3A4 (AID 885); settings: recombinant CYP3A4, Luciferin-PPXE luminescence, 60 min; series mostly up to 57.1 µM; further: nearly all actives have a fitted effect of over 65% in size
Outline: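 Activators are scored by enhanced luminescence from CYP3A4 conversion of luciferin-PPXE (25uM, equal to KM) to luciferin, after 60 min at RT with an NADPH-regenerating system.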

[11] = qHTS Assay for Identification of Small Molecule Agonists for Hypoxia Response Element Signaling Pathway (AID 914; active means well fitted activation curve with a large enough effect in the signal ratio, with a control signal flat, not every such curve was filed as active; the % refers to the signal ratio); settings: ME-180 HRE-bla reporter, beta-lactamase ratio, CoCl2, 17 h; activation: stronger effect = higher value
Outline: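 ME-180 cells carrying an HRE-driven beta-lactamase reporter were treated with compounds in a titration series plus an EC50 level of CoCl2 for 17 h at 37 degrees Celsius; CCF4 readout as the 460nm/530nm ratio gave AC50 values.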

[12] = biological target: Dual specificity protein kinase CLK4 (Homo sapiens) (UniProt Q9HAZ1); experiment: qHTS Assay for Inhibitors of CDC-like Kinase 4 (ADP-FP Assay) (AID 1795); settings: Transcreener ADP fluorescence polarization; series mostly up to 50 µM;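 further: recombinant human CLK4 phosphorylating RS repeat peptide at 1 µM ATP; nearly all actives have a fitted effect of over 60% in size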
Outline: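 Kinase activity was measured as ADP production using Transcreener orange tracer (4 nM) and ADP antibody (1 ug/mL) fluorescence polarization, with ADP calculated from a calibration curve. The 1 h reaction contained 6.25 nM Clk4, 1 uM ATP and 100 uM RS peptide at pH 7.5 with Mg2+.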

[13] = biological target: Ubiquitin carboxyl-terminal hydrolase 1 (Homo sapiens) (UniProt O94782); experiment: Inhibitors of USP1/UAF1: Pilot qHTS (AID 504865); settings: purified USP1/UAF1, Ub-rhodamine cleavage fluorescence; series mostly up to 54.9 µM;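 further: rhodamine fluorescence freed from ubiquitin-rhodamine substrate followed over time; top concentration of the series differs between compounds; nearly all actives have a fitted effect of over 35% in size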
Outline: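 Deubiquitinase activity followed as kinetic rhodamine fluorescence release from 150 nM Ub-Rho. 1 nM USP1/UAF1 with compound, after 15 min room-temperature preincubation, in HEPES pH 7.8 buffer containing TCEP, EDTA, BSA and Tween-20.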

[14] = biological target: Cytochrome P450 2D6 (Homo sapiens) (UniProt P10635); experiment: qHTS Assay for Inhibitors and Substrates of Cytochrome P450 2D6 (AID 891); settings: recombinant CYP2D6, luciferin-ME EGE luminescence; series mostly up to 57.1 µM; further: potency means the concentration at half of the fitted maximal effect; nearly all actives have a fitted effect of over 60% in size
Outline: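 Luminescent read-out of luciferin formed by 5 nM human CYP2D6 demethylating 30 uM Luciferin-ME EGE (Km level) over 60 min at room temperature after NADPH regeneration addition. Data normalized to full inhibition by 1.43 uM quinidine.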

[15] = biological target: Cytochrome P450 2C19 (Homo sapiens) (UniProt P33261); experiment: qHTS Assay for Inhibitors and Substrates of Cytochrome P450 2C19 (AID 899); settings: recombinant CYP2C19, luciferin-H EGE luminescence; series mostly up to 57.1 µM; further: potency means the concentration at half of the fitted maximal effect; nearly all actives have a fitted effect of over 60% in size
Outline: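 Luminescent read-out of luciferin formed from Luciferin-H EGE (10uM, equal to KM). Enzyme 5nM in 50mM KPO4; compound added, 10 min at 37C, then NADPH regenerating system for 60 min at 37C. Full inhibition defined by 57uM ketoconazole.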

[16] = biological target: Glutathione peroxidase 1 (Homo sapiens) (UniProt P07203); experiment: Primary qHTS Assay for Inhibitors of Recombinant Selenoprotein Glutathione Peroxidase 1 (GPX1) (AID 1845191); settings: recombinant GPX1, GR-coupled NADPH fluorescence, 15 min; series mostly up to 48.8 µM; further: nearly all actives have a fitted effect of over 65% in size
Outline: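 GR-coupled readout: NADPH consumption tracked by fluorescence, ex 340/em 450 nm, at t=0 and after 15 min at RT. Final mix 10 nM GPX1, 1 mM GSH, 0.5 mM CHP, 0.5 mM NADPH, 100 nM GR, 0.01% BSA, following 30 min enzyme–compound preincubation.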

Sequence of Glucocorticoid receptor (Homo sapiens) (P04150 whole entry, looked up, the tested form may be a part): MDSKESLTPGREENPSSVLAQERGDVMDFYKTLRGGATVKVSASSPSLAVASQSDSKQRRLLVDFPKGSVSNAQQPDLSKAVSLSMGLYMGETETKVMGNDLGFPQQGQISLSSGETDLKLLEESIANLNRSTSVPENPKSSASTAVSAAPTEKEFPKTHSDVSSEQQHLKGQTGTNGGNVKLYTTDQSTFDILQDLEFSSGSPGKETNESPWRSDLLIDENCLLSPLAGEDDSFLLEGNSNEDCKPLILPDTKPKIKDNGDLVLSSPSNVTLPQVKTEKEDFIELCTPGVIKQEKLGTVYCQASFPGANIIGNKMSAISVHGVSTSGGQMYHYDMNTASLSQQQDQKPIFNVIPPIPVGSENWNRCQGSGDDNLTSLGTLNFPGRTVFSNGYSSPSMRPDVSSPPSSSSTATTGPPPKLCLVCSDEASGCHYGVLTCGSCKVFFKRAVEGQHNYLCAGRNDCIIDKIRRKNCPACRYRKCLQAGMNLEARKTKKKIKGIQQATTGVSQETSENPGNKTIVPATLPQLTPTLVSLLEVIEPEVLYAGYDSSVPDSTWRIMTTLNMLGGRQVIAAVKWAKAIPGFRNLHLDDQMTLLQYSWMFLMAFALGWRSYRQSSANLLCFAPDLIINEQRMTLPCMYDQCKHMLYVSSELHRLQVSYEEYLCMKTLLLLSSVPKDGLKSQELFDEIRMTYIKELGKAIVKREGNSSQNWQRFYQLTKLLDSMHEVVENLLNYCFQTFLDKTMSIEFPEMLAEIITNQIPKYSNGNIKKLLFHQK
Sequence of Glutathione peroxidase 1 (Homo sapiens) (P07203 whole entry, looked up): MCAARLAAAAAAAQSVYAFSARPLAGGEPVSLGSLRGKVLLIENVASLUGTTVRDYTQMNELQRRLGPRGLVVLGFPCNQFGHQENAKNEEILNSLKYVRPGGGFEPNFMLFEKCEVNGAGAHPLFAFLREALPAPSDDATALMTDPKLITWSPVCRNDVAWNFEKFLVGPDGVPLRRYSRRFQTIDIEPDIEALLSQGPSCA
Sequence of Cytochrome P450 1A2 (Homo sapiens) (P05177 whole entry, looked up): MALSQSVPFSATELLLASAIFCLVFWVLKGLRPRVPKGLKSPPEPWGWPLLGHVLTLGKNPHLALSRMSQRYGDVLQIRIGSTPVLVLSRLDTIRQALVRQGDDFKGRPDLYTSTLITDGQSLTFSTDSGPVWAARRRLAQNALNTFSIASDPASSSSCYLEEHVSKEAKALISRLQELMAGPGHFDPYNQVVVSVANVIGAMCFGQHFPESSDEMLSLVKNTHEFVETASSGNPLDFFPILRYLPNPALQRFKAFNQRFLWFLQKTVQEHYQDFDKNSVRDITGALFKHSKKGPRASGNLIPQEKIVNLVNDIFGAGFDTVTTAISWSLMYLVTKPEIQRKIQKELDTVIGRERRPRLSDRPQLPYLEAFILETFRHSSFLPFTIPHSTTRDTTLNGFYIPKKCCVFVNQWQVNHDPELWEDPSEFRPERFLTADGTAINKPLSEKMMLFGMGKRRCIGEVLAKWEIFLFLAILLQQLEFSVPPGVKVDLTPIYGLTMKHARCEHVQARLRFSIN
Sequence of Ubiquitin carboxyl-terminal hydrolase 1 (Homo sapiens) (O94782 whole entry, looked up): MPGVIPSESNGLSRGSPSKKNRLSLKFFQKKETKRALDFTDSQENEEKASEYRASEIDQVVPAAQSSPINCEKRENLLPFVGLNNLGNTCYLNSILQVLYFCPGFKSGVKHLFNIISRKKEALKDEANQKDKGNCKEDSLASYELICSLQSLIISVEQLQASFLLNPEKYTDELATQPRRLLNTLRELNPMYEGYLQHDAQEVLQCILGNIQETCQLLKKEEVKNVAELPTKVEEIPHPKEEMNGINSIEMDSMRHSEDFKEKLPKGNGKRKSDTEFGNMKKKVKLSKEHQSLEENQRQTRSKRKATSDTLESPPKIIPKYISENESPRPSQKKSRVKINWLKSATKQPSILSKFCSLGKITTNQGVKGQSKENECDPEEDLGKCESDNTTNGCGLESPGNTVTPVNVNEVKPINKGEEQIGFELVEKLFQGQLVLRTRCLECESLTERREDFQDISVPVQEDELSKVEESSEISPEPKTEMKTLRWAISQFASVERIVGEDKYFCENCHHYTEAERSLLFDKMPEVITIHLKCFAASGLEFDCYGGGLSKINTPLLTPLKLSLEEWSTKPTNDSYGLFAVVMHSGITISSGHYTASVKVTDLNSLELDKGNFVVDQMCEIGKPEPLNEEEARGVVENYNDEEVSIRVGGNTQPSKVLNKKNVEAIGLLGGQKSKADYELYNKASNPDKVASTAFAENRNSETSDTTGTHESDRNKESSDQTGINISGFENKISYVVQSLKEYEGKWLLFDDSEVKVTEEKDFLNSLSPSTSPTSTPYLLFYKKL
Sequence of Cytochrome P450 3A4 (Homo sapiens) (P08684 whole entry, looked up): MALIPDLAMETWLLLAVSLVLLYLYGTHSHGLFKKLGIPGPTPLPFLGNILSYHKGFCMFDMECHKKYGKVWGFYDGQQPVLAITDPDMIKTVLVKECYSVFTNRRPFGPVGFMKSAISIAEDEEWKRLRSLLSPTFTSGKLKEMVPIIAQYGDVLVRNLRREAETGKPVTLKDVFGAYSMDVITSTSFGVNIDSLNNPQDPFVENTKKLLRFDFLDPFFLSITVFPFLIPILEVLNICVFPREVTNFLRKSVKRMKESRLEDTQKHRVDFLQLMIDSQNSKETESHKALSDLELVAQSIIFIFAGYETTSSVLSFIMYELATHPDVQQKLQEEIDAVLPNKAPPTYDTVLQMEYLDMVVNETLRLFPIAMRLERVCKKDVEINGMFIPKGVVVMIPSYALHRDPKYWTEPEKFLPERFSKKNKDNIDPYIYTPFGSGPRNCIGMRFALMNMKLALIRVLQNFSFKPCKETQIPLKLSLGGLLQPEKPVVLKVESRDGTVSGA
Sequence of Dual specificity protein kinase CLK4 (Homo sapiens) (Q9HAZ1 whole entry, looked up): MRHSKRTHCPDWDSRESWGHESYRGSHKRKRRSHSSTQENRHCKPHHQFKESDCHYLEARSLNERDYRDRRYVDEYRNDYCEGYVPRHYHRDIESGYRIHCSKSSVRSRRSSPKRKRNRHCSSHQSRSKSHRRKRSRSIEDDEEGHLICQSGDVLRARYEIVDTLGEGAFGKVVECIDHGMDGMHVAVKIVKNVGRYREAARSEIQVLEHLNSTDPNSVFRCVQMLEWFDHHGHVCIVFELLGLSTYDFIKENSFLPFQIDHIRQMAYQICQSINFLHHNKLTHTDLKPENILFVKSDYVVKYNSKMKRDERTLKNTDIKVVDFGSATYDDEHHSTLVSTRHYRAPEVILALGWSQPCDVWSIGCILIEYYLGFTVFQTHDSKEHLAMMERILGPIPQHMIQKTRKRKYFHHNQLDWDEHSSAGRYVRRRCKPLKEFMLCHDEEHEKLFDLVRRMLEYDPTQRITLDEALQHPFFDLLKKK
Sequence of Lysosomal acid glucosylceramidase (Homo sapiens) (P04062 whole entry, looked up): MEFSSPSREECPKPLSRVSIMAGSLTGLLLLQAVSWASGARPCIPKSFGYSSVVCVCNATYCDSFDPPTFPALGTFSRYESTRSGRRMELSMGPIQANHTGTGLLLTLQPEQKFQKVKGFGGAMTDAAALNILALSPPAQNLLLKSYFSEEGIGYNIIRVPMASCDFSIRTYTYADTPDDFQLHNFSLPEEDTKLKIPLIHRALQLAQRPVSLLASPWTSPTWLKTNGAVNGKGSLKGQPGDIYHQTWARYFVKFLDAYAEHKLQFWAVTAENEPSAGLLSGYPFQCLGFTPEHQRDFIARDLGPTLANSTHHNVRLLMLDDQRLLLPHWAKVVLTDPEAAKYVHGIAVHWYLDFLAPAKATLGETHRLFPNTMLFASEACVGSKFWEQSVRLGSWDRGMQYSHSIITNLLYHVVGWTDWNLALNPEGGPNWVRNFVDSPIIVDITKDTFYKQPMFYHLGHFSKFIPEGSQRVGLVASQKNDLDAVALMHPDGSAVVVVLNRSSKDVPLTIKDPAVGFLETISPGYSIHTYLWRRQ
Sequence of Cytochrome P450 2D6 (Homo sapiens) (P10635 whole entry, looked up): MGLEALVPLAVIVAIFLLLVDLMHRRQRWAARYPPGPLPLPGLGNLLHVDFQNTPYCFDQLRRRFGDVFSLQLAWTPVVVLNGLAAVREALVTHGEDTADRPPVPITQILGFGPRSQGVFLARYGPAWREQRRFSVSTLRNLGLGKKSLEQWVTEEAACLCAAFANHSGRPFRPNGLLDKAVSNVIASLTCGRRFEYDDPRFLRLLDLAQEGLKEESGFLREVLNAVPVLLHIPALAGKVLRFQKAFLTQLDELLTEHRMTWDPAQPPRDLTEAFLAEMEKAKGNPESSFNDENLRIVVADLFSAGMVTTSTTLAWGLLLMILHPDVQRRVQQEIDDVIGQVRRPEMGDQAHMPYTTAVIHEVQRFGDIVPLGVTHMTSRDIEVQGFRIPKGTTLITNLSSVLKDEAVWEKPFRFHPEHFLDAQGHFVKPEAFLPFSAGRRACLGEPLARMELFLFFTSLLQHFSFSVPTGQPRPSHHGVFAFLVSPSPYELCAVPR
Sequence of Cytochrome P450 2C19 (Homo sapiens) (P33261 whole entry, looked up): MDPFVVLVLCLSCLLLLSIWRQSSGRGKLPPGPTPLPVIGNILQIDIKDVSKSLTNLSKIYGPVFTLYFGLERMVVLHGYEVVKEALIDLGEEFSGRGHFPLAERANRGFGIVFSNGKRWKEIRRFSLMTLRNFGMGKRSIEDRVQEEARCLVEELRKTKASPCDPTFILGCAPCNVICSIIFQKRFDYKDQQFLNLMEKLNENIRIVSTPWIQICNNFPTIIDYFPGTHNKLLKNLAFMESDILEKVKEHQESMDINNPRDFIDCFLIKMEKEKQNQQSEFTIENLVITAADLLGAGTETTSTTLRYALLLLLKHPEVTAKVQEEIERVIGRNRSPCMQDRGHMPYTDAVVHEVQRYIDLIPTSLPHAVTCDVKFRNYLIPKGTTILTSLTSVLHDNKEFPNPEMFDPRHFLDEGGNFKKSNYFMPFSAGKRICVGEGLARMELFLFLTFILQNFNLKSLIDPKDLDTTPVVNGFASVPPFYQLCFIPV

CN(C)c1nc(-c2cccc(NS(C)(=O)=O)c2)nc2ccccc12
Potency [1]: > 11.4 µM
activity change, negative = inhibition [2]: 11.2%
Potency [3]: 0.501 µM (active)
activity change, negative = inhibition [4]: 10.8%
outcome [5]: inactive
Potency [6]: > 46 µM
Potency [7]: > 46 µM
Potency [8]: inactive
Potency [9]: 6.31 µM (active)
outcome [10]: inactive
activation [11]: 22.5%
Potency [12]: inactive
Potency [13]: inactive

CN(C)Cc1ccccc1-c1ccc2ncnc(N(C)C)c2c1
activity change, negative = inhibition [2]: -1.59%
Potency [3]: 12.6 µM (active)
activity change, negative = inhibition [4]: -2.16%
outcome [5]: inactive
Potency [6]: > 46 µM
Potency [7]: > 46 µM
Potency [8]: inactive
outcome [10]: inactive
Potency [12]: inactive
Potency [13]: inactive

CCNc1ncc2nc(CCc3ccccc3)c(=O)n(C3CC3)c2n1
activity change, negative = inhibition [2]: -7.57%
Potency [3]: 3.16 µM (active)
activity change, negative = inhibition [4]: 11.9%
outcome [5]: inactive
Potency [7]: > 46 µM
Potency [8]: inactive
outcome [10]: inactive
Potency [14]: 0.398 µM (active)
Potency [15]: 6.31 µM (active)
Potency [12]: inactive
Potency [13]: inactive

COc1ccc(-c2cc(-c3ccc4c(c3)NC(=O)CO4)nc3c2COc2ccc(C)cc2-3)cc1
Potency [16]: inactive

CO[C@H]1/C=C\O[C@@]2(C)Oc3c(C)c(O)c4c(O)c(c5c(c4c3C2=O)=NC2(CCN(CC(C)C)CC2)N=5)NC(=O)/C(C)=C\C=C/[C@H](C)[C@H](O)[C@@H](C)[C@@H](O)[C@@H](C)[C@H](OC(C)=O)[C@@H]1C
Potency [16]: inactive

CC(C)N(CCCCOCC(=O)O)c1cnc(-c2ccccc2)c(-c2ccccc2)n1
Potency [16]: inactive

COC(=O)N(C)Cc1cccc(N2CCN(C(c3ccccc3)c3ccccc3)CC2)c1
Potency [16]: inactive

CCNC(=NCCCC[C@H](NC(=O)[C@H](CC(C)C)NC(=O)[C@@H](CCCCN=C(NCC)NCC)NC(=O)[C@@H](Cc1ccc(O)cc1)NC(=O)[C@@H](CO)NC(=O)[C@H](Cc1cccnc1)NC(=O)[C@H](Cc1ccc(Cl)cc1)NC(=O)C(Cc1ccc2ccccc2c1)NC(C)=O)C(=O)N1CCCC1C(=O)N[C@H](C)C(N)=O)NCC (some centres undefined) (Ac-[ξ2Nal][Phe(4-Cl)][3Pal][dS][dY][d(hArg(Et2))]L[hArg(Et2)][ξP][dA]-NH2)
Potency [16]: inactive

Cc1ccc2nc(-c3ccc(Cl)c(NC(=O)c4ccc5c(c4)OCCO5)c3)oc2c1
Potency [16]: inactive

C/C=C(/C)C(=O)O[C@@H]1c2cc(OC)c(OC)c(OC)c2-c2c(cc3c(c2OC)OCO3)C[C@H](C)[C@]1(C)O
Potency [16]: inactive

CC1CCc2c(cc(Br)c(F)c2Br)N1C=O (centres undefined)
Potency [16]: inactive

Cc1ccc2c(c1)-c1nc(-c3ccc(Cl)cc3)cc(-c3coc4ccccc4c3=O)c1CO2
Potency [16]: inactive

CN1CCN(c2nc(-c3ccoc3)nc3ccccc23)CC1
Potency [1]: > 11.4 µM
activity change, negative = inhibition [2]: 6.84%
Potency [3]: 1.26 µM (active)
activity change, negative = inhibition [4]: -2.81%
outcome [5]: inactive
Potency [6]: > 46 µM
Potency [7]: > 46 µM
Potency [8]: inactive
outcome [10]: inactive
Potency [12]: inactive
Potency [13]: inactive
